The source of these data is PubChem BioAssay (EPA / NIEHS).

Inconclusive results are not listed. Active and inactive are the calls of the source. How the source made its calls: active means hit-call score of the fitted dose curve at least 0.9, where 1 is the maximum; inconclusive means response in the unintended direction; inactive means score below 0.9.

For this assay, the target named is human CYP4F12, CYP4F12 (gene 66002) (UniProt Q9HCS2). Briefly: NVS_ADME_hCYP4F12: NovaScreen (NVS) CYP450-related Enzyme Activity (ADME) Assay for human CYP4F12 (AID 2283111). An outline of the steps: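 Recombinant enzyme with a fluorescent substrate, signal read at 0.5 h post-dose; activity loss analysed relative to acetonitrile. Compounds first run in duplicate at 10 uM, with follow-up concentration-response testing of actives.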
Chain of human CYP4F12, CYP4F12 (gene 66002) (Q9HCS2 whole entry, looked up): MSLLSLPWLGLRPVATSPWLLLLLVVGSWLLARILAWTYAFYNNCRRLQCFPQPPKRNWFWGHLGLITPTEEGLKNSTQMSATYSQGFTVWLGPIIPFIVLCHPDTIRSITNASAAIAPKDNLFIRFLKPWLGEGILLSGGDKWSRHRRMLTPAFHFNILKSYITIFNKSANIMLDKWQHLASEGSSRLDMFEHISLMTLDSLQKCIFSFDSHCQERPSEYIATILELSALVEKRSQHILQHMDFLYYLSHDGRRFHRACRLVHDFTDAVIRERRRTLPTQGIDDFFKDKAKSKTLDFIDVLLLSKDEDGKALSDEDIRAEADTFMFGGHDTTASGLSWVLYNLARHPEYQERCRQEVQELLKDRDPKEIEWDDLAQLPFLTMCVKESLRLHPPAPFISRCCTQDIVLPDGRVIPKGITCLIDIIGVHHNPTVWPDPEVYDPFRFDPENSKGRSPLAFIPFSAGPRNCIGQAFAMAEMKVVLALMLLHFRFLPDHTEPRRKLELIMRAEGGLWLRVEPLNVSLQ

As usually defined, the AC50 is the concentration giving half of the maximal activity seen. With `ClC1C(Cl)C(Cl)C(Cl)C(Cl)C1Cl` (configuration not stated), the AC50 is 17.3 µM (active).

For the compound `O=C(O)C(F)(F)C(F)(F)C(F)(F)C(F)(F)C(F)(F)C(F)(F)C(F)(F)F`, the compound was called inactive.
